Outcome and AC50 data for 25 molecules are collected here from PubChem BioAssay (EPA / NIEHS).

“And” between values parts separate entries of the source, which are not always exact repeats. Identical values can stand only once. Inconclusive results are not listed. Some structures have more than one record in an assay (separate samples or runs), and their calls can disagree. The source made the active and inactive calls. The calls were made as follows: active = hit-call score of the fitted dose curve at least 0.9, where 1 is the maximum; inconclusive = response in the unintended direction; inactive = score below 0.9.

Experiment [1] is described as follows: TOX21_p53_BLA_p2_viability: Viability Assessment in the Tox21 HCT-116 p53 Agonism Beta-lactamase Assay, Phase 2 (AID 2283591).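 Also: compound exposure lasted 16 h at 37 °C; actives lower the ATP signal meaning cytotoxicity.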 The method in brief:
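HCT116 p53-bla cells, 4000/well, dosed after 5 h plating (217-fold dilution of DMSO stocks) and incubated 16 h at 37C. Viability taken as cellular ATP by CellTiter-Glo luminescence after 30 min RT; signal loss marks cytotoxicity.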

The target in experiment [2] is Cellular tumor antigen p53 (Homo sapiens) (UniProt P04637). As to the kind of experiment: TOX21_p53_BLA_p2_ratio: Tox21 HCT-116 p53 Agonism Beta-lactamase Assay, Ratio, Phase 2 (AID 2283592). The method in brief: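 Read-out is the blue/green (460/530 nm, 405 nm excitation) ratio after 2 h CCF4-AM loading, fitted as gain versus DMSO. Compounds, pinned at 217-fold dilution from DMSO stocks, stayed 16 h on HCT-116 beta-lactamase reporter cells seeded 5 h earlier.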
Sequence of Cellular tumor antigen p53 (Homo sapiens) (P04637 whole entry, looked up): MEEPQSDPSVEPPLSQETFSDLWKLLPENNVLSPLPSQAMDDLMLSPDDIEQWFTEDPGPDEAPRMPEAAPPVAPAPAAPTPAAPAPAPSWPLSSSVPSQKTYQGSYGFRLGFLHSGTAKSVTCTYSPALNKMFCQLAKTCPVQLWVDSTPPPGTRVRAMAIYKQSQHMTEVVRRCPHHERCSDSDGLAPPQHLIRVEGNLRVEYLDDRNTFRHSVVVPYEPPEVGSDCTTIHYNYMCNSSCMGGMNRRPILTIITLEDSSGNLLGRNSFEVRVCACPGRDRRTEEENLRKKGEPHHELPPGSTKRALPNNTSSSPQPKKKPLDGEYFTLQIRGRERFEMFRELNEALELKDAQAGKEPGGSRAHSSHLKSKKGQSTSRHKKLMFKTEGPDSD

The nature of experiment [3]: TOX21_p53_BLA_p3_viability: Viability Assessment in the Tox21 HCT-116 p53 Agonism Beta-lactamase Assay, Phase 3 (AID 2283593).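 Also: cells exposed to compound for 16 h before reading.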 The method in brief: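 HCT116 cells, 4000/well, dosed 5 h after plating by pin transfer (217-fold dilution from DMSO stock) and incubated 16 h at 37C, 5% CO2. Viability read as ATP luminescence with CellTiter-Glo after 30 min at room temperature.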

In experiment [4] the target is Cellular tumor antigen p53 (Homo sapiens) (UniProt P04637). The experiment in a line: TOX21_p53_BLA_p3_ratio: Tox21 HCT-116 p53 Agonism Beta-lactamase Assay, Ratio, Phase 3 (AID 2283596). In outline: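 Cells were seeded at 4000/well, rested 5 h at 37C, then dosed with DMSO compound solutions (217-fold dilution) for 16 h. CCF4-AM substrate was loaded for 2 h at room temperature, and the 460/530 nm emission ratio was fitted for gain of signal versus DMSO.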

The nature of experiment [5]: TOX21_p53_BLA_p4_viability: Viability Assessment in the Tox21 HCT-116 p53 Agonism Beta-lactamase Assay, Phase 4 (AID 2283597).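 Also: hits lower the luminescence signal meaning cytotoxicity.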 The method in brief:
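Cytotoxicity as reduced cellular ATP (CellTiter-Glo luminescence, 30 min room temperature), measured in the same wells following the CCF4 FRET p53 reading. Human HCT-116 cells received compounds in DMSO (217-fold dilution) for 16 h.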

Experiment [6] concerns the target Cellular tumor antigen p53 (Homo sapiens) (UniProt P04637). The experiment in a line: TOX21_p53_BLA_p5_ratio: Tox21 HCT-116 p53 Agonism Beta-lactamase Assay, Ratio, Phase 5 (AID 2283599). The method in brief: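 HCT-116 p53-bla cells (4000/well) plated 5 h, dosed with compound (217-fold DMSO dilution) for 16 h at 37 C; CCF4-AM substrate 2 h at room temperature. Activity is the 460/530 nm emission ratio (405 nm excitation), fitted in gain-of-signal direction versus DMSO.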

Experiment [7] is described as follows: TOX21_p53_BLA_p5_viability: Viability Assessment in the Tox21 HCT-116 p53 Agonism Beta-lactamase Assay, Phase 5 (AID 2283600). The method in brief: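 Viability came from CellTiter-Glo ATP luminescence, read after 30 min at room temperature. Before this, HCT-116 p53-bla cells (4000/well) had 16 hours of compound exposure at 37C, with DMSO stocks diluted 217-fold on transfer.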

In experiment [8] the target is Cellular tumor antigen p53 (Homo sapiens) (UniProt P04637). The experiment in a line: TOX21_p53_BLA_p4_ratio: Tox21 HCT-116 p53 Agonism Beta-lactamase Assay, Ratio, Phase 4 (AID 2283601). The method in brief: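 HCT-116 p53 beta-lactamase reporter cells (4000/well) preincubated 5 h, then compound (217-fold dilution of DMSO stock) for 16 h at 37C. CCF4-AM substrate added 2 h at room temperature; 460/530 nm emission ratio fitted upward versus DMSO.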

`CC1(C)S[C@@H]2[C@H](NC(=O)Cc3ccccc3)C(=O)N2[C@H]1C(=O)O` (tested in a mixture with another compound): the result in experiment [1], in experiment [2], in experiment [3], in experiment [4], in experiment [5] and in experiment [6] was inactive. In addition, the result in experiment [7] was inactive.
On to `CCCN1C[C@H](CSC)C[C@@H]2c3cccc4[nH]cc(c34)C[C@H]21`, for which the molecule was called inactive in experiment [1], in experiment [2], in experiment [3], in experiment [4], in experiment [5] and in experiment [6]. Moreover, in experiment [7], the molecule was called inactive.
`Nc1ccc(F)cc1F`: the result in experiment [1], in experiment [2], in experiment [3], in experiment [4], in experiment [5] and in experiment [6] was inactive. In addition, the molecule was classed as inactive in experiment [7].
`Clc1ccc(Cn2c(CN3CCCC3)nc3ccccc32)cc1`: the call in experiment [1], in experiment [2], in experiment [3], in experiment [4], in experiment [5] and in experiment [6] was inactive. In addition, the call in experiment [7] was inactive.
With `CC(C)[C@H](N)C(=O)OCC(CO)OCn1cnc2c(=O)[nH]c(N)nc21` (some centres not stated), the molecule was called inactive in experiment [1], in experiment [2], in experiment [3], in experiment [4], in experiment [5] and in experiment [6]. Besides, in experiment [7], the molecule was classed as inactive.
As usually defined, the AC50 is the concentration giving half of the maximal activity seen. Take `O=C(O)c1ccccc1[N+](=O)[O-]`: the call in experiment [1], in experiment [3], in experiment [4], in experiment [5] and in experiment [7] was inactive. Further, the figures for the AC50 in experiment [2] and in experiment [6] were 73.7 µM (active) and 86.4 µM (active), respectively.
As to `O=C1[C@H]2CCCC[C@H]2C(=O)N1CCCCN1CCN(c2nsc3ccccc23)CC1`, the call in experiment [1], in experiment [2], in experiment [3], in experiment [4], in experiment [5] and in experiment [6] was inactive. In addition, the call in experiment [7] was inactive.
`CCCCCCCCOc1ccc(C(=O)O)cc1`: the outcome in experiment [1], in experiment [2], in experiment [5], in experiment [6] and in experiment [7] was inactive. Moreover, the AC50 in experiment [3] was 45.7 µM (active); in experiment [4], 79.4 µM (active).
Regarding `CN(C)CCCN1c2ccccc2Sc2ccc(C(F)(F)F)cc21`, the molecule was classed as inactive in experiment [1], in experiment [2], in experiment [3], in experiment [6] and in experiment [7]. For the same molecule, the figures for the AC50 in experiment [4] and in experiment [5] were 11.1 µM (active) and 36.2 µM (active), respectively.
As for `OC[C@H]1O[C@@H](O[C@H]2[C@H](O)[C@@H](O)C(O)O[C@@H]2CO)[C@H](O)[C@@H](O)[C@@H]1O` (some centres not stated), the molecule was called inactive in experiment [1], in experiment [2], in experiment [3], in experiment [4], in experiment [5] and in experiment [6]. In experiment [7], the molecule was called inactive.
Regarding `CC(=O)NCc1c(I)c(NC(C)=O)c(I)c(C(=O)O)c1I`, the molecule was classed as inactive in experiment [1], in experiment [2], in experiment [3], in experiment [4], in experiment [5] and in experiment [6]. In addition, in experiment [7], the outcome was inactive.
`CC(C)[C@@H]1CC[C@@H](C)C[C@H]1OC(=O)c1ccccc1O`: the outcome in experiment [1], in experiment [2], in experiment [4], in experiment [5], in experiment [6] and in experiment [7] was inactive. Moreover, the concentration at half-maximal activity (AC50) in experiment [3] is 37.3 µM (active).
Regarding `CC(=O)OC(C)C[N+](C)(C)C` (configuration not stated), the molecule was called inactive in experiment [1], in experiment [2], in experiment [3], in experiment [4], in experiment [5] and in experiment [6]. Also, the molecule was classed as inactive in experiment [7].
For `CC=C(C)C#N`, the result in experiment [1], in experiment [2], in experiment [3], in experiment [4], in experiment [5] and in experiment [6] was inactive. Moreover, the call in experiment [7] was inactive.
Consider `CO/N=C(\C(=O)N[C@@H]1C(=O)N2C(C(=O)O)=C(CSC(=O)c3ccco3)CS[C@H]12)c1csc(N)n1`, for which the molecule was called inactive in experiment [1], in experiment [2], in experiment [3], in experiment [4], in experiment [5] and in experiment [6]. For the same molecule, the outcome in experiment [7] was inactive.
With `NC(N)=NCC1COc2ccccc2O1` (configuration not stated), the molecule was called inactive in experiment [1], in experiment [2], in experiment [3], in experiment [4], in experiment [5] and in experiment [6]. In addition, in experiment [7], the molecule was classed as inactive.
With `C=CC(=O)O`, the molecule was classed as inactive in experiment [1], in experiment [2], in experiment [3], in experiment [4], in experiment [5] and in experiment [6]. For the same molecule, the molecule was called inactive in experiment [7].
Turning to `Cc1cc(C)c(N=Nc2c(O)c(S(=O)(=O)O)cc3cc(S(=O)(=O)O)ccc23)cc1C`, the molecule was classed as inactive in experiment [1], in experiment [2], in experiment [3], in experiment [4], in experiment [5] and in experiment [6]. The outcome in experiment [7] was inactive.
In the case of `Cc1cccc(CN2CCN(C(c3ccccc3)c3ccc(Cl)cc3)CC2)c1` (configuration not stated), the result in experiment [1], in experiment [2], in experiment [3], in experiment [4], in experiment [5] and in experiment [6] was inactive. In experiment [7], the result was inactive.
As for `Cc1nc(NS(=O)(=O)c2ccc(N)cc2)nc(C)c1Br`, the molecule was called inactive in experiment [1], in experiment [2], in experiment [3], in experiment [4], in experiment [5] and in experiment [6]. The call in experiment [7] was inactive.
As for `CC(C)(C)c1cc(CO)cc(C(C)(C)C)c1O`, the result in experiment [1], in experiment [2], in experiment [3], in experiment [4], in experiment [5] and in experiment [6] was inactive. For the same molecule, the molecule was called inactive in experiment [7].
On to `CC(=O)Nc1ccccc1C`, for which the outcome in experiment [1], in experiment [2], in experiment [3], in experiment [4], in experiment [5] and in experiment [6] was inactive.
Take `O=c1cc(CO)occ1O`: the molecule was classed as inactive in experiment [1], in experiment [2], in experiment [3], in experiment [4], in experiment [5] and in experiment [6]. For the same molecule, in experiment [7], the outcome was inactive.
As for `N/C(=N\N=Cc1ccc(Cl)cc1)NN=Cc1ccc(Cl)cc1`, the result in experiment [1], in experiment [2], in experiment [5], in experiment [6] and in experiment [7] was inactive. The AC50 was 42.7 µM (active) in experiment [3] and 37.6 µM (active) in experiment [4].
Turning to `CC(=O)Oc1ccc(C(c2ccc(OC(C)=O)cc2)c2ccccn2)cc1`, the call in experiment [1], in experiment [3], in experiment [6], in experiment [7] and in experiment [8] was inactive. The AC50 is 11.4 µM (active) and 2.16 µM (active) in experiment [2]; 1.55 µM (active) and 3.98 µM (active) in experiment [4]; 1.4 µM (active) and 2.68 µM (active) in experiment [5]; 1.18 µM (active) in experiment [6]; 5.22 µM (active) in experiment [8].
